# PubChem BioAssay AID894 (National Center for Advancing Translational Sciences (NCATS), 2007)
# Where “and” joins values, the source holds several entries; their conditions need not be identical. Identical values can stand only once. The campaign covered roughly 150,000 compounds. About 6,500 (4.3%) were called active. Inconclusive results (about 12%) are left out. Calls follow the shape of the dose curve; as a rule, active = well fitted inhibition curve with a large enough effect (not every such curve was filed as active); inconclusive = small, poorly fitted or top-dose-only effect, or another doubt; inactive = no such curve, though single readings can be large or run the other way. The entries come from a sample that favours actives as a whole. More than one record can exist for a structure, and the calls need not agree.
# Target: 15-hydroxyprostaglandin dehydrogenase [NAD(+)] (Homo sapiens) (UniProt P15428)
# Assay: qHTS Assay for Inhibitors of HPGD (15-Hydroxyprostaglandin Dehydrogenase)
# Settings: purified HPGD, NADH fluorescence kinetic, PGE2 substrate; activity change, negative = inhibition: stronger effect = lower value
# How it was run: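 20 nM HPGD preincubated 15 min at room temperature with compound in 50 mM Tris-HCl pH 8, 0.01% Tween 20. Started with 1 mM NAD+ and 30 uM prostaglandin E2; NADH fluorescence (360/450 nm) read 5 times over 30-s intervals, last minus first.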
# % is scaled to controls: 0 for no effect and ±100 for the full control effect; potency is read from the fitted curve at half-maximal effect.
# Chain of 15-hydroxyprostaglandin dehydrogenase [NAD(+)] (Homo sapiens) (P15428 whole entry, looked up): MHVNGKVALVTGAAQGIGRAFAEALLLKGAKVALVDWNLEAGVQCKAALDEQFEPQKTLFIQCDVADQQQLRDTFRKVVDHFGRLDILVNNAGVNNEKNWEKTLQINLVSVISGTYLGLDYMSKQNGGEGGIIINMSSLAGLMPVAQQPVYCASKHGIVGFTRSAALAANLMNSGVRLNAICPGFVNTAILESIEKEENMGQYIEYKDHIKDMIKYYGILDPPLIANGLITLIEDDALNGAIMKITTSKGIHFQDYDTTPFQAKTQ
SMILES,"activity change, negative = inhibition",Potency
C(=N/Nc1cc(N2CCOCC2)nc(N2CCOCC2)n1)/c1ccccc1,-6.61% (inactive),–
COC(C(=O)NCc1ccccc1C)c1ccccc1 (stereo not drawn),-8.94% (inactive),–
O=C(Nc1ccc(CSc2ccccc2)cc1)c1ccc(CN2CCOCC2)cc1,-8.57% (inactive),–
Cn1ncc(Br)c1C(=O)NCc1cccs1,–,15.8 µM (active)
Cc1c(NS(=O)(=O)c2ccc(NC3CCCC3)c([N+](=O)[O-])c2)c(=O)n(-c2ccccc2)n1C,-7.49% (inactive),–
Cc1[nH]c2ccccc2c1/C=N\NC(=O)Cn1nnc(-c2ccccc2)n1,-7.96% (inactive),–
COC(=O)c1ccc(C(=O)OC)c(NC(=S)N2CCN(c3ccc(F)cc3)CC2)c1,-14.5% (inactive),–
Oc1c(Cl)cc(Cl)c(Cl)c1Cc1c(O)c(Cl)cc(Cl)c1Cl,-15.8% (inactive) and -6.53% (inactive),35.5 µM (active)
CC1(c2ccccc2)CC(C)(C)N(C(=O)c2cc([N+](=O)[O-])cc([N+](=O)[O-])c2)c2ccccc21 (stereo not drawn),-4.13% (inactive),–
c1c2c(cc3sc(N4CCCCC4)nc13)OCCO2,–,25.1 µM (active)
CCOc1cc(/C=N/NC(=O)OC)ccc1OCCSc1ccc(Cl)cc1,-11.7% (inactive),–
O=c1c2ccccc2c(-c2ccccc2)nn1Cc1ccccc1,-16.5% (inactive),–
CC(=O)CC(c1ccccc1)C1C(=O)Oc2ccccc2C1=O (stereo not drawn),-12.2% (inactive),–
O=C(COc1ccccc1)N1CCc2ccccc2C1,-7.89% (inactive),–
CCN(C(=O)COc1cccnc1[N+](=O)[O-])C1CCS(=O)(=O)C1 (stereo not drawn),-10.7% (inactive),–
Cc1cc(C)c(C#N)c(SCC(=O)NN2CC(=O)N(c3ccccc3F)CC2=O)n1,-14% (inactive),–
COc1ccc(Cn2nnc3c(=O)[nH]c(C4CCN(C(=O)c5ccccc5Cl)CC4)nc32)cc1,–,7.94 µM (active)
O=C(Nc1ccccc1)Nc1ccccc1C(=O)NCc1ccco1,-6.05% (inactive),–
COc1ccc([N+](=O)[O-])cc1NC(=O)C(C)OC(=O)C1c2ccccc2Oc2ccccc21 (stereo not drawn),-5.7% (inactive),–

SMILES,"activity change, negative = inhibition",Potency
CC(=O)NC1=NN(C(C)=O)C(C)(CCS(=O)(=O)c2ccc(Cl)c(Cl)c2)S1 (stereo not drawn),-9.18% (inactive),–
Cc1ccc(-c2cc(=O)c3ccc(Cl)cc3[nH]2)cc1,-2.76% (inactive),–
Nc1nc(CC(=O)CSc2ccc(Cl)cc2)nc(Nc2ccc(F)cc2)n1,-7.75% (inactive),–
COc1cc(C(=O)NNC(=O)c2ccc(S(=O)(=O)N3CCCCC3)cc2)cc(OC)c1OC,5.41% (inactive),–
Cc1nnc(SCC(=O)NCc2cccs2)[nH]c1=O,-0.933% (inactive),–
CCCCNC(=O)CSc1nc2ccc(NC(=O)CSc3nnc(N)s3)cc2s1,–,5.01 µM (active)
S=C1Nc2cc(Cl)ccc2Sc2ccccc21,-14% (inactive),–
O=C(Nc1nc(-c2ccc(-c3ccccc3)cc2)cs1)c1cnccn1,-5.23% (inactive),–
COC(=O)C1(C(C)=O)CC2=CC[C@H]3C(=O)N(c4ccccc4)C(=O)[C@H]3[C@@H]2Cc2ccccc2[C@@H]1C[N+](=O)[O-] (stereo partly drawn),-2.53% (inactive) and -4.27% (inactive),–
Cc1ccc(C2C3=C(Nc4[nH]n(-c5ccccc5)c(=O)c42)c2ccccc2C3=O)cc1 (stereo not drawn),-23.6% (inactive),–
Cc1ccc(/C(N)=N/OC(=O)COc2ccc(Cl)c(C)c2)cc1,-14.6% (inactive),–
CC(CCO)Nc1nc2c([nH]1)c(=O)n(C)c(=O)n2C (stereo not drawn),-11.6% (inactive),–
S=c1[nH]nc(SCc2ccccc2Cl)c2[nH]cnc12,–,1.26 µM (active)
Cc1nn(C)cc1/C=C1\CCC/C(=C\c2cn(C)nc2C)C1=O,-27.5% (inactive),–
Cc1nn(-c2ccccc2)c(-n2cccc2)c1C(=O)O,-6.97% (inactive),–
Cc1c(NC(=O)Nc2ccccc2)cccc1[N+](=O)[O-],-4.65% (inactive),–
Cc1ccc(Nc2nnc(SCC(=O)c3cc4ccccc4o3)s2)cc1C,-14.9% (inactive),–
Cc1ncn(C23CC4CC(CC(O)(C4)C2)C3)n1,-6.48% (inactive),–
Cc1cc(-c2n[nH]c(=S)n2/N=C/C(Br)=C/c2ccccc2)n[nH]1,–,3.98 µM (active)

SMILES,"activity change, negative = inhibition",Potency
CN(CC(=O)NC1CCCCC1)S(=O)(=O)c1ccc(Br)s1,-1.92% (inactive),–
Cc1ccccc1OCC(=O)Nc1nc(C)c(C(=O)N(C)C)s1,-1.51% (inactive),–
CC(C)NS(=O)(=O)c1ccc(OCC(=O)Nc2ccc3c(c2)OCCO3)cc1,0.139% (inactive),–
CCOC(=O)c1ccc(N2C(=O)CC(N(C)Cc3ccccc3)C2=O)cc1 (stereo not drawn),-4.27% (inactive),–
Cc1ccc2sc(NNC(=O)c3ccc4c(c3)OCCO4)nc2c1C,–,11.2 µM (active)
O=C1c2ccccc2S(=O)(=O)N1CC(O)Cn1c2ccccc2c2ccccc21 (stereo not drawn),–,8.91 µM (active)
COc1ccc2c(c1)CCc1c(C(=O)Nc3c(C)n(C)n(-c4ccccc4)c3=O)noc1-2,-26.2% (inactive),–
Cc1ccc(OCC(=O)OC(C)CN(C)Cc2ccccc2)cc1 (stereo not drawn),-13.4% (inactive),–
Cn1c(-c2sc3cc(C(F)(F)F)cnc3c2-c2ccccc2)n[nH]c1=S,–,31.6 µM (active)
CC(=O)c1c(Nc2ccccc2)sc(C(=O)c2ccccc2)c1C,-1.98% (inactive),–
O=C(NCC1CCCO1)/C(=C/c1ccc(Cl)cc1)NC(=O)c1ccccc1 (stereo not drawn),-23% (inactive),–
CC(Sc1nnc2c(n1)C1CCC2(C)C1(C)C)C(=O)Nc1ccccc1 (stereo not drawn),-10.3% (inactive),–
COC(=O)c1ccc(COC(=O)c2c(C)nn(Cc3ccccc3Cl)c2Cl)o1,-23% (inactive),–
Cc1ccc(NC(=O)NC(=O)N(C2CCCCC2)S(=O)(=O)c2ccccc2)cc1,-16% (inactive),–
Nc1ccc(Nc2ccccc2)cc1,-5.62% (inactive),–
CCn1ncc(CNC(=O)C2(C)CC2(Br)Br)c1C (stereo not drawn),–,14.1 µM (active)
Cc1ccc(NC(=O)O[C@@H]2C(=O)c3cc(Br)ccc3O[C@H]2c2ccc3c(c2)OCO3)cc1Br,-8.38% (inactive),–
Cc1ccc(NC(=O)CCC(=O)N/N=C/c2ccco2)c(C)c1,-2.23% (inactive),–
O=C(CSc1nc(-c2ccccc2)cs1)Nc1cccc([N+](=O)[O-])c1,-24.6% (inactive),–
